Test systems include CDK8; CDK9; CDKL1; CDKL2; CDKL3; CDKL5; CHEK1; CHEK2; CIT; CLK1; CLK2; CLK3; CLK4; CSF1R-autoinhibited; CSF1R; CSK; CSNK1A1L; CSNK1A1; CSNK1D; CSNK1E.
Settings in all cases: concentration: 1 μM, replicates: in singlicate; n = 1

SMILES strings stand for the structures.
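Also: KINOMEscan kinase panel screen.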

With `COC(=O)Nc1nc2cc(Oc3ccc(NC(=O)Nc4cccc(SC)c4)cc3)ccc2[nH]1.Cl` [GW697999], the “%Inh” value in the assay with CDK8 came to 47%; in the assay on CDK9, 0%; in the assay with CDKL1 it was 21%; in the assay with CDKL2, 86%; with CDKL3, 0%; in the assay on CDKL5, 0%. Also, the “%Inh” value in the assay with CHEK1 amounted to 2%; in the assay on CHEK2, 28%; with CIT, 98%; with CLK1 it was 19%; with CLK2, 32%; in the assay with CLK3, 23%. The “%Inh” value amounted to 24% with CLK4; 53% with CSF1R-autoinhibited; 99.6% with CSF1R; 0% in the assay with CSK; 6% in the assay with CSNK1A1L; 0% in the assay with CSNK1A1. The “%Inh” value in the assay on CSNK1D came to 17%; in the assay with CSNK1E it was 22%.
`CC(C)c1nc(-c2ccc(F)c(NS(=O)(=O)c3c(F)cccc3F)c2)c(-c2ccnc(Nc3ccc(N4CCOCC4)nc3)n2)s1` [GSK1804250]: the “%Inh” value in the assay on CDK8 came to 28%; in the assay on CDK9, 1%; with CDKL1, 22%; in the assay on CDKL2 it was 99.3%; in the assay with CDKL3 it was 0%; in the assay with CDKL5, 88%. The “%Inh” value turned out to be 0% with CHEK1; 49% with CHEK2; 81% with CIT; 7% in the assay with CLK1; 9% in the assay on CLK2; 6% in the assay with CLK3. Besides, the “%Inh” value in the assay on CLK4 worked out at 21%; in the assay on CSF1R-autoinhibited, 14%; in the assay with CSF1R it was 94.5%; in the assay with CSK, 97.4%; in the assay with CSNK1A1L, 19%; with CSNK1A1 it was 10%. The “%Inh” value in the assay with CSNK1D worked out at 33%; in the assay on CSNK1E, 36%.
Consider `CN(c1ccc(F)c(NC(=O)c2cccc(OC(C)(C)C#N)c2Cl)c1)c1ccc2nc(NC(=O)C3CC3)sc2n1`, for which the “%Inh” value in the assay on CDK8 is given as 2%; in the assay with CDK9 it was 0%; in the assay on CDKL1 it was 0%; with CDKL2 it was 27%; in the assay with CDKL3, 0%; in the assay on CDKL5, 0%. Moreover, the “%Inh” value with CHEK1 stood at 0%; in the assay on CHEK2, 13%; with CIT, 93.7%; with CLK1, 0%; with CLK2, 0%; with CLK3, 0%. Also, the “%Inh” value is listed as 0% in the assay on CLK4; 17% in the assay on CSF1R-autoinhibited; 99.8% in the assay on CSF1R; 16% in the assay with CSK; 14% in the assay on CSNK1A1L; 9% with CSNK1A1. In addition, the “%Inh” value in the assay with CSNK1D and in the assay on CSNK1E was 0% each time.
As to `CC(C)(C)c1ccc(C(=O)Nc2cn3cc(-n4ccnc4)ccc3n2)cc1`, the “%Inh” value with CDK8 worked out at 5%; in the assay on CDK9 it was 3%; in the assay with CDKL1, 29%; in the assay on CDKL2, 0%; in the assay with CDKL3 it was 18%; in the assay with CDKL5, 7%. Besides, the “%Inh” value with CHEK1 amounted to 0%; in the assay with CHEK2 it was 0%; with CIT, 44%; in the assay on CLK1, 92.4%; in the assay with CLK2, 79%; in the assay with CLK3 it was 16%. Besides, the “%Inh” value with CLK4 was 84%; in the assay on CSF1R-autoinhibited, 0%; in the assay with CSF1R, 46%; in the assay with CSK, 0%; with CSNK1A1L, 34%; in the assay on CSNK1A1, 60%. The “%Inh” value turned out to be 84% with CSNK1D and 70% in the assay on CSNK1E.
For the molecule `COC(=O)Nc1nc2ccc(Oc3ccc(CC(=O)Nc4cc(C(F)(F)F)ccc4F)cc3)cc2[nH]1` [GW680903], the “%Inh” value in the assay on CDK8 turned out to be 0%; with CDK9, 0%; with CDKL1, 2%; in the assay on CDKL2, 14%; in the assay on CDKL3, 0%; in the assay with CDKL5 it was 0%. In addition, the “%Inh” value in the assay on CHEK1 is recorded as 0%; in the assay on CHEK2, 20%; with CIT it was 68%; in the assay on CLK1 it was 24%; in the assay with CLK2 it was 0%; with CLK3, 0%. Besides, the “%Inh” value amounted to 3% in the assay with CLK4; 50% in the assay on CSF1R-autoinhibited; 71% in the assay with CSF1R; 0% in the assay with CSK; 0% in the assay with CSNK1A1L; 0% in the assay on CSNK1A1. Further, the “%Inh” value with CSNK1D and in the assay on CSNK1E was 0% each time.
Take `CSc1ccc(NC2=C(c3ccc(Cl)cc3)C(=O)NC2=O)cc1` [SB-317658]: the “%Inh” value with CDK8, in the assay with CDK9, in the assay with CDKL1, with CDKL2, with CDKL3 and with CDKL5 was 0% in each case. For the same molecule, the “%Inh” value with CHEK1 stood at 0%; with CHEK2 it was 13%; in the assay with CIT, 0%; with CLK1 it was 17%; with CLK2, 26%; with CLK3 it was 0%. Moreover, the “%Inh” value with CLK4 was found to be 19%; with CSF1R-autoinhibited, 0%; with CSF1R, 30%; in the assay with CSK it was 21%; with CSNK1A1L, 0%; with CSNK1A1, 20%. In addition, the “%Inh” value is reported as 1% in the assay with CSNK1D and 6% with CSNK1E.
Consider `COc1cc(Nc2ccnc3cc(-c4ccncc4)ccc23)cc(OC)c1OC.Cl` [GW494610], for which the “%Inh” value with CDK8 worked out at 43%; in the assay with CDK9, 0%; in the assay on CDKL1, 100%; in the assay on CDKL2 it was 8%; in the assay on CDKL3, 11%; in the assay on CDKL5 it was 0%. In addition, the “%Inh” value was 0% in the assay with CHEK1; 0% with CHEK2; 41% in the assay with CIT; 9% with CLK1; 0% with CLK2; 0% in the assay on CLK3. The “%Inh” value in the assay on CLK4 is listed as 29%; in the assay on CSF1R-autoinhibited it was 22%; in the assay on CSF1R, 49%; with CSK, 79%; in the assay on CSNK1A1L, 18%; in the assay with CSNK1A1, 11%. The “%Inh” value was found to be 46% in the assay on CSNK1D and 38% with CSNK1E.
Turning to `Cc1cc(-c2ccnc(Nc3cccc(C#N)c3)n2)cc(C)c1O` [GSK1440913], the “%Inh” value came to 30% in the assay on CDK8; 52% with CDK9; 1% with CDKL1; 89% in the assay with CDKL2; 99.1% in the assay with CDKL3; 24% in the assay with CDKL5. Further, the “%Inh” value in the assay with CHEK1 is reported as 0%; in the assay with CHEK2, 0%; in the assay on CIT, 94%; with CLK1, 99%; with CLK2, 89%; in the assay with CLK3 it was 91.5%. Also, the “%Inh” value in the assay with CLK4 is recorded as 95.8%; with CSF1R-autoinhibited, 13%; with CSF1R it was 14%; with CSK, 0%; in the assay with CSNK1A1L, 30%; in the assay on CSNK1A1, 0%. Moreover, the “%Inh” value in the assay with CSNK1D was 76%; with CSNK1E, 90.3%.
In the case of `COc1cccc(C2=C(Nc3cccc(O)c3)C(=O)NC2=O)c1` [SB-390771], the “%Inh” value in the assay with CDK8 worked out at 17%; in the assay on CDK9, 0%; in the assay on CDKL1, 86%; with CDKL2 it was 7%; with CDKL3, 0%; in the assay on CDKL5 it was 0%. For the same molecule, the “%Inh” value with CHEK1 worked out at 0%; with CHEK2 it was 0%; in the assay on CIT it was 4%; in the assay with CLK1, 73%; in the assay with CLK2, 61%; in the assay on CLK3, 17%. Besides, the “%Inh” value is 72% in the assay on CLK4; 45% in the assay on CSF1R-autoinhibited; 37% in the assay on CSF1R; 100% in the assay with CSK; 10% with CSNK1A1L; 0% with CSNK1A1. For the same molecule, the “%Inh” value in the assay with CSNK1D is reported as 32%; in the assay on CSNK1E it was 29%.
On to `NCCC(NC(=O)c1cc(Br)c(-c2ccnc3[nH]ccc23)s1)c1ccccc1.O=C(O)C(F)(F)F.O=C(O)C(F)(F)F` (centres unmarked) [GSK1307810], for which the “%Inh” value came out at 100% in the assay on CDK8; 35% in the assay with CDK9; 2% in the assay on CDKL1; 0% in the assay on CDKL2; 0% in the assay on CDKL3; 0% with CDKL5. For the same molecule, the “%Inh” value in the assay with CHEK1 is listed as 0%; with CHEK2 it was 41%; in the assay on CIT, 98.5%; in the assay with CLK1 it was 41%; in the assay with CLK2 it was 37%; in the assay on CLK3 it was 54%. The “%Inh” value with CLK4 was found to be 46%; with CSF1R-autoinhibited, 43%; in the assay with CSF1R, 18%; with CSK, 0%; with CSNK1A1L it was 71%; in the assay on CSNK1A1 it was 93.9%. Besides, the “%Inh” value with CSNK1D and with CSNK1E was 94.1% throughout.

Values taken from article PMC5540273 (PLoS ONE, 2017).
